# Pf Dd2 growth = qHTS Primary assay for Inhibitors of Plasmodium falciparum Dd2 growth in vitro. Potency, µM (series often up to 28.9 µM), for the others: at the highest dose activity, negative = inhibition, hits mostly inhibitors. 120,000 tested, 4.3% active. P. falciparum Dd2 growth, SYBR Green, 72 h; active means well fitted inhibition curve with a large enough effect;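 further: plate controls were DMSO vehicle for no effect and reference drug for full effect; nearly all actives have a fitted effect of over 65% in size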
#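 Infected erythrocytes (Dd2, 0.3% parasitemia, 2.5% hematocrit final) are added to compound in RPMI-1640/Albumax II medium, grown 72 h at 37C in low oxygen, then lysed with saponin/Triton-X containing SYBR Green and read by fluorescence.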
# The depositor's hits bear a star; i = inactive; [ ] = dose if it differs, or a comment. This is one part of a sample in which hits are shown more often than they occur. Potency means the concentration at half of the fitted maximal effect.
SMILES,Pf Dd2 growth
CC[C@H]1CN(C(=O)N2CCOCC2)CC[C@H]1CC(=O)NCc1ccccc1,-14%[44.1 µM]
CN1C(=O)CC[C@]2(C(=O)N3CCN(c4ccc(F)cc4)CC3)CCCC[C@@H]12,-3%
CC(C)CCN1CCc2ncc(C(=O)NCc3ccccc3)n2CC1,i
Cc1cn2nnc(C(=O)NCc3ccc4c(c3)OCO4)c2c(=O)[nH]1,6.3µM*
CCOc1ccc(/C=C/C(=O)Nc2sc3c(c2C(=O)OC)CCC3)cc1,16%
COCc1nc2nccc(-c3ccsc3)n2n1,-1%
Cc1cccc(C(=O)N2CCc3cc(CNC(=O)c4ccco4)ccc32)c1,4%
Cc1noc(C)c1S(=O)(=O)N1CCC(C(=O)NCCc2noc(C3CC3)n2)CC1,-1%
Cc1ccc(C(=O)N2CCCN(S(=O)(=O)c3ccccc3)CCC(=O)NCC2)s1,-11%
CN1CCN(C(=O)c2cnc(-c3ccccn3)nc2)[C@H]2CS(=O)(=O)C[C@H]21,7%
CCC(=O)N1Cc2ccccc2CC2(CCCN(CC3CCNCC3)C2)C1 (configuration not stated),-2%
Cc1cc(N2CCCCC2)nc2ccc(NC(=O)c3ccc(F)cc3)cc12,i
COc1cc(CNCc2c(C(=O)O)c(C)n(Cc3cccc(Cl)c3)c2C)cc(OC)c1OC,0%
COCC(=O)NC[C@@H]1CC[C@H]2C[C@@H]1C2(C)C,-4%[44.1 µM]
COc1ccc(C(=O)N2CCN3C(=O)c4cc(-c5ccc(Cl)cc5)ccc4NC(=O)[C@@H]3C2)cc1,6.3µM*
Cc1ccc(OCC(=O)NCC2CCN(c3cnn(C)c(=O)c3)C2)cc1 (configuration not stated),-29%
COCCCNC(=O)C1CCN(Cc2nc(-c3ccc(OC)c(OC)c3)oc2C)CC1,8%
CC(=O)N1CCN(C[C@@H]2C=C(C)[C@H](Cc3nnc(-c4cccnc4)o3)C[C@H]2C(C)C)CC1,7.9µM*
Cc1cc(Br)ccc1NC(=O)C[C@H]1NC(=O)c2ccccc2NC1=O,-14%
COc1ccc(CNC(=O)C[C@@H]2CCNC[C@@H]2Cc2cc(CN3CCOCC3)on2)cc1,16%
Cc1ccc(-c2ccccc2C=O)cc1Cl,14%[44.1 µM]
COc1ccc(NC(=O)Cn2c(=O)n(Cc3ccc(C(=O)NCc4ccccc4Cl)cc3)c(=O)c3ccccc32)cc1OC,-7%
COc1ccc(Cl)cc1S(=O)(=O)N1CCC(n2cnnc2C)CC1,-26%
CC(=O)N1CC2(CCCN2C(=O)CCC(=O)O)Cc2ccccc21 (configuration not stated),18%
CNC(=O)[C@@H]1C[C@H](Oc2cccnc2)CN1C(=O)Cn1nc(C)cc1C,14%
SMILES,Pf Dd2 growth
O=C(NC[C@H]1OC[C@@H](NCc2cccs2)[C@@H]1O)c1cccs1,22%[44.1 µM]
O=C(NC1CCCCC1)C1CN(S(=O)(=O)c2cccc(F)c2)CC12CCOCC2 (configuration not stated),11%
CC(C)NC(=O)N1CCCCCNC(=O)[C@@H]2CCCC[C@@H]21,26%
CCN(CC)CC(C)CNC(=O)c1cc(-c2ccc(Br)s2)nc2ccccc12 (configuration not stated),11µM*
CCN1c2cc(C(=O)NCc3ccccc3F)ccc2C(=O)N2CCCCCC21 (configuration not stated),-19%
CC(C)NC(=O)N1C2CCC1CN(Cc1cccnc1)C2,2%[44.1 µM]
CCN(CC)C(=O)C1=C(C)Nc2nc3ccccc3n2C1c1cccc(Cl)c1 (configuration not stated),11µM*
CCOC(=O)c1c(C)oc2nc(C)nc(N3CCN(c4cccc(C(F)(F)F)c4)CC3)c12,10µM*
CC(NC(=O)C1CCN(C(=O)c2ncn3c2COC(c2ccccc2)C3)CC1)c1ccc(F)cc1 (configuration not stated),i
O=C(NCCCc1ccccc1)C1(CCO)CCN(c2ncccn2)C1 (configuration not stated),i
O=C(c1ccccc1)N1CCCC2(C1)Nc1cccnc1NC2=NCc1ccccc1 (configuration not stated),-19%[5.79 µM]
COc1ccc(Nc2c3c(nc4ccc(NC(=O)/C=C/c5cc(OC)c(OC)c(OC)c5)cc24)CCCC3)cc1OC,2.5µM*
CCOc1cccc(CC(=O)NCc2ccc3c(c2)CCN3C(C)=O)c1OCC,66%
O=C1CO[C@H]2CN(Cc3ccc4c(c3)OCO4)C[C@H]2N1Cc1ccccn1,i
O=C(C1CCOCC1)N1CCc2c(n(Cc3ccccc3)n(-c3ccccc3)c2=O)C1,46%[44.1 µM]
